Screens deposited in PubChem by National Center for Advancing Translational Sciences (NCATS).
Only a selection was taken, and hits are over-represented in it overall.
MARV entry inh: qHTS for inhibitors of binding or entry into cells for Marburg Virus; Marburg virus pseudotyped entry inhibition, cell reporter; Potency, µM (doses to about 37.8 µM), inactives show top-dose activity change, negative = inhibition, usual class: inhibitors; actives 1.8% (n = 300,000); AID 540276, 2011; calls by dose curve; tested in HEK293 cells; further: potency means the concentration at half of the fitted maximal effect; on the % scale 0 is the no-effect control and ±100 the full control effect
LASV entry inh: qHTS for Inhibitors of binding or entry into cells for Lassa Virus; actives 1.2% (n = 300,000); Potency, µM (doses to about 37.9 µM), inactives show at the highest dose activity change, negative = inhibition, hits mostly inhibitors; Lassa virus pseudotype entry inhibition, cell reporter; calls by dose curve; tested in HEK293 cells; further: potency means the concentration at half of the fitted maximal effect; on the % scale 0 is the no-effect control and ±100 the full control effect; nearly all actives have a fitted effect of over 50% in size
Cycloheximide cs: Cycloheximide Counterscreen for Small Molecule Inhibitors of Shiga Toxin; cell reporter, cycloheximide protein synthesis inhibition counterscreen; max response, %; actives 12% (n = 300,000); in the data active means max response mostly above about 13%, no sharp cut-off; inactive means mostly below about 14%; further: read at 38.3 µM for the half of the compounds with a filed dose; 0% is about no effect
Vaccinia Venus: qHTS for Stage-Specific Inhibitors of Vaccinia Orthopoxvirus: Venus Reporter Primary qHTS. actives 0.46% (n = 330,000). AID 720580, 2013. Potency, µM (top dose mostly 36.5 µM), without a hit: at the highest dose activity change, negative = inhibition, most hits filed as inhibitors. Vaccinia virus Venus reporter expression, fluorescence; calls by dose curve; tested in A549 cells; further: potency means the concentration at half of the fitted maximal effect; on the % scale 0 is the no-effect control and ±100 the full control effect; nearly all actives have a fitted effect of over 30% in size
Shiga toxin inh: A qHTS for Small Molecule Inhibitors of Shiga Toxin; Vero cells, Shiga toxin protein synthesis inhibition reporter; inhibition, % at 38.7 µM; actives 9.2% (n = 290,000); AID 2315, 2010; in the data active means inhibition mostly above about 28%, no sharp cut-off; inactive means mostly below about 43%; further: 0% is about no effect
Vaccinia mCherry: qHTS for Stage-Specific Inhibitors of Vaccinia Orthopoxvirus: mCherry Reporter Primary qHTS. actives 0.63% (n = 310,000). Potency, µM (highest dose often 36.5 µM), for the others: at the highest dose activity change, negative = inhibition, usual class: inhibitors. Vaccinia virus mCherry reporter infection, fluorescence; calls by dose curve; tested in A549 cells; further: potency means the concentration at half of the fitted maximal effect; on the % scale 0 is the no-effect control and ±100 the full control effect; nearly all actives have a fitted effect of over 35% in size
Active calls of the source: *; i = inactive; ? = inconclusive; / = no result given; + = active, no number; ! = not confirmed by another sample; [ ] = remark or other dose.

SMILES	MARV entry inh	LASV entry inh	Cycloheximide cs	Vaccinia Venus	Shiga toxin inh	Vaccinia mCherry
CN(C)S(=O)(=O)c1cccc(C(=O)NCCc2ccccc2)c1	?	?	48*	-18%	72*	/
CC1=C(C(=O)OC(C)C)C(c2cccnc2)n2ncnc2N1 (stereo not drawn)	0%	/	-9	28µM*	-41	28µM*
Cc1ccc(C(C(=O)NC2CCCC2)N(C(=O)c2csnn2)C2CC2)cc1 (stereo not drawn)	?	-22%[46.1 µM]	-6	0%	-6	-2%
Cc1ccc(NC(=O)Nc2cccs2)cc1	?	?	28*	8%	64*	4%
CCN1CCN(C(CNC(=O)c2ccc3c(c2)OCO3)c2cccnc2)CC1 (stereo not drawn)	4%	-6%	20*	15%	33	-12%
COc1ccc(/C=C(\C#N)C(=O)NCc2ccccc2)cc1	10%[46.1 µM]	12%[46.1 µM]	34*	-12%	87*	-16%
CCn1c(S[C@@H](C)C(=O)O)nc2sc3c(c2c1=O)CCC3	10%[46.1 µM]	/	/	/	/	/
COC(=O)c1c(OCc2ccccn2)cc(=O)n2c1CCN(C(=O)c1n[nH]c3c1CCCC3)CC2	/	/	/	-8%	/	-15%
Cc1ccc(C(=O)/C=C\NCc2ccccc2)cc1	?	1%	75*	-18%	86*	i
C=C(C)COc1ccc(-c2[nH]ncc2Oc2ccc(OC)cc2)c(O)c1	/	/	22*	?	30	14µM*
COc1ccc(CNc2ncnc3nc[nH]c23)cc1	/	/	/	-16%	/	-26%
Cc1cc(C)cc(NC2=CC(=O)CC(c3ccco3)C2)c1 (stereo not drawn)	-4%	?	-6	/	43	/
CC(C)(C)c1ccc(C(=O)NNC(=O)c2ccncc2)cc1	/	/	0	/	-3	/
C(=N\Nc1nc2ccccc2s1)/c1cccs1	?	?	50*	-19%	103*	-20%
COc1ccc(NC(=O)C[C@H]2C(=O)N(Cc3ccccc3)C[C@@H]2Cc2ccccc2)cc1	/	?	/	?	/	-29%
NC(=O)c1c(NC(=O)c2c(F)cccc2F)sc2c1CCN(Cc1ccccc1)C2	/	/	8.3*	?	19*	?
COc1ccc2[nH]c(-c3cccc(F)c3)cc(=O)c2c1	-5%	8%	27*!	?	52*	?
O=C(CSc1nc2ccccc2s1)NCCOc1ccccc1	?	9%	15*	-6%	17	-5%
CC(C)(C)c1ccc(-c2noc(CCC(=O)Nc3cccnc3)n2)cc1	?	?	-3	-17%	4	-16%
COC(=O)c1cc(C)nc2c1C(=O)C(=O)C=C2N1CCOCC1	?	?	-6	4.5µM*	-25	?
CN1CCS/C1=C/C=C1/SC(=S)N(Cc2ccccc2)C1=O	?	14%	26*	54%	13	-9%
O=C(CSc1ccccc1)NCc1ccc(F)cc1	?	?	40*	-16%	80*	i
CSCCC(NC(=O)c1ccc([N+](=O)[O-])cc1Cl)C(=O)OCC(=O)NCCCc1ccccc1 (stereo not drawn)	13%	-2%	1	-9%	-25	-18%
CCCCc1ccc(-c2nc(N)n[nH]2)cc1	0%	-2%	44*	/	78*	/
O=C(NCc1ccccc1)C(=O)Nc1nc(C23CC4CC(CC(C4)C2)C3)cs1	4%	-1%	-2	-20%	-3	i
SMILES	MARV entry inh	LASV entry inh	Cycloheximide cs	Vaccinia Venus	Shiga toxin inh	Vaccinia mCherry
COc1ccc2c(=O)c(-c3ccc4c(c3)OCO4)coc2c1	?	3%	68*	-14%	76*	-25%
CCCCCSc1nnc2c(n1)OC(CC)Nc1ccc(Br)cc1-2 (stereo not drawn)	18%[46.1 µM]	29%[46.1 µM]	/	4%	/	0%
Cc1ccccc1NC(=O)OCc1ccccc1	5%[46.1 µM]	8%[46.1 µM]	28*	-8%	59*	-3%
O=C(NCCc1ccc(Cl)cc1)c1cnc2n(c1=O)CCS2	/	/	41*	-12%	+	7%
Cc1ccc(S(=O)(=O)NC(=O)NCCc2ccccc2)cc1	18%[46.1 µM]	21%[46.1 µM]	15*	-8%	89	-4%
CC(=O)c1cc(-c2ccc(F)cc2)n(CCC(=O)Nc2nc3c(C)cccc3s2)c1C	/	-21%[46.1 µM]	/	-30%	/	-29%
Cc1ccc(C(=O)Cn2nc(C)c([N+](=O)[O-])c2C)c(C)c1	10%	-12%	20*	-10%	57*	-11%
CCn1c(C)nc2cc(C(=O)NNC(=S)NC(=O)c3ccccc3)ccc21	8%	-12%	12	/	18	/
Fc1ccccc1-c1nc2ccccc2[nH]1	?	10%	39*	/	111*	/
CCCCNC(=O)C1(C)CCN1C(=O)CSc1ccccc1 (stereo not drawn)	/	/	/	-4%	/	2%
CN(C)c1ccc(/C=C2/C(=N\O)C3CCN2CC3)cc1	5%[46.1 µM]	5%[46.1 µM]	41*	-20%	89*	-26%
CCOC(=O)CN1C(=O)[C@@]2(CC(C)=CC[C@@H](COc3ccccc3)O2)c2ccccc21	-20%[14.2 µM]	?	/	/	/	/
Cc1ccnc(N/N=C/c2ccco2)n1	?	?	41*	-6%	47	i
CC(C)c1ccc(/C=C/C(=O)NC2=NCCS2)cc1	0%	/	44*	/	44*	/
Cc1ccc(NC(=O)CN2C(=O)C(c3ccccc3)=NC2(C)C)cc1C	0%[46.1 µM]	17%[46.1 µM]	/	-11%	/	-17%
Cn1ccnc1SCC(=O)Nc1ccc2nc(SCC(=O)NC3CC3)sc2c1	?	-11%	33*	-26%	113*	/
CSc1ccccc1OCc1cc(C(=O)N(C)Cc2cnccn2)no1	?	3%[46.1 µM]	52*	-1%	110*	-16%
O=C(Nc1ccc(Cl)c(Cl)c1)OCc1cncs1	7%	-6%	39*	?	42*	/
CC1C(=O)N2CCCc3cc(NC(=O)COc4ccccc4)cc1c32 (stereo not drawn)	2%	6%	/	-16%	/	-27%
CCCCn1cnc2c(sc3nc4c(cc32)CSC(C)(C)C4)c1=O	18%	14%	78*	-14%	55*	-14%
CSCCC1NC(=O)N(CC(=O)Nc2ccc(Br)cc2Br)C1=O (stereo not drawn)	/	/	-3	/	4	/
Cc1ccc(-c2nc3ncccc3o2)cc1NC(=O)c1cccc(OCC(C)C)c1	7%[46.1 µM]	?	/	?	/	?
CCOC(=O)c1ccc(NC2=CC(=O)C(=O)c3ccccc32)cc1	?	?	13	-4%	23	/
COc1cc(/C=N/NC(=O)c2cccnc2)ccc1OS(=O)(=O)c1cc(C)ccc1C	?	?	17*	-13%	6	-18%
CN(C)c1ccc(/C=C/c2cc[n+](C)c3ccc4ccccc4c23)cc1	/	/	/	?	/	37%
